A selection: hits, their analogues and other compounds. The true share with any hit is near 0.86%.
CDC25B-CDK2 inh: primary biochemical HTRF screen for blockers of M-phase inducer phosphatase 2 binding to CDK2/cyclin A. actives 0.72% (n = 94,000). z-score (test concentration not listed). AID 1259370, 2018. P30305+P24941. HTRF CDC25B-CDK2/CyclinA binding, anti-His/anti-Flag; stronger effect = higher value; in the data active means z-score above about 3.2
TAR Tat displ: TAR RNA-Tat peptide displacers, HIV-1, primary screen, biochemical, FRET, FAM/TAMRA-labeled Tat | HIV-1 TAR RNA, Tat peptide displacement FRET; stronger effect = higher value | actives 0.6% (n = 100,000) | z-score (no concentration beside the values); active means z-score of 3 or more in at least 2 runs
Starred values were filed as active, the others as inactive; / = no result shown; ! = not confirmed by another sample.

SMILES	CDC25B-CDK2 inh	TAR Tat displ
Cc1cc(O)c2c(c1)C(=O)c1cc(O)cc(O)c1C2=O	-1.2	1.9
O=c1c(O)c(-c2ccc(O)c(O)c2)oc2cc(O)cc(O)c12	-1.9	28*!
COC(=O)c1c(SCC(=O)Nc2ccc(F)cc2)[nH]c2ccc(Cl)cc2c1=O	/	16*
O=C(O)c1ccc2nc(-c3ccco3)c(-c3ccco3)nc2c1	/	51*
COCCNC(=O)Nc1cc2ccc(OC)cc2n1C	-0.97	0.06
CN1CCN(c2cc(Nc3ccc4c(c3)OCO4)c3c4c(onc24)-c2ccccc2C3=O)CC1	10*	-7
O=C(CSc1ccsc1[N+](=O)[O-])Nc1c(F)cc(F)cc1Br	1.5	2.9
CCOC(=O)COc1ccc(C2C(C(=O)OC)=C(C)NC3=C2C(=O)c2ccccc23)cc1 (stereo unspecified)	/	-1.4
CCC(=O)OCc1cc(=O)n2nc(-c3cccs3)sc2n1	/	19*
O=c1[nH]cc(C(F)(F)F)cc1Cl	-2.6	/
NC(=O)CSc1nc2ccc(NC(=O)c3ccco3)cc2s1	12*	1.8
Cc1ccccc1OCCn1c(C(O)c2ccccc2)nc2ccccc21 (stereo unspecified)	-0.75	1.7
COC(=O)c1sccc1NC(=O)COCc1cc(-c2cccs2)on1	/	0.14
c1ccc(CN2CCn3c(nc4ccccc43)C2)cc1	-1.8	0.68
CCOC(=O)N1CCc2c(sc3c2C(=O)NC(c2ccccc2)N3)C1 (stereo unspecified)	0.33	-0.19
COc1ccc(OC)c(NC(=O)C(C)Sc2nnc(-c3ccoc3C)o2)c1 (stereo unspecified)	12*	2.1
N=C1C(c2nc3ccccc3[nH]2)=C(O)CN1c1ccc(S(N)(=O)=O)cc1	-2	4.4*
O=C(O)CCC(=O)NCC(=O)c1ccc(F)cc1	-2.2	/
O=C1c2cccnc2C(=O)N1CCc1ccc(S(=O)(=O)NCc2ccco2)cc1	/	-0.19
O=C1CC(c2ccco2)Cc2[nH]c(=O)c(-c3nc(-c4cccc(Cl)c4)cs3)cc21 (stereo unspecified)	9.4	6.6
COc1ccc(Br)cc1C1C(C#N)=C(N)Oc2cc(O)ccc21 (stereo unspecified)	-1.4	-2.8
Cc1cc(NC(=O)c2ccc3nonc3c2)on1	-0.79	/
COc1ccc(Cl)cc1Nc1ncnc2sc(C(=O)O)c(C)c12	/	3.9*
COc1ccc(C2CC(=O)N3CN(C4CCCC4)CSC3=C2C#N)cc1OC (stereo unspecified)	5.9*	-2.1
COc1cccc(-c2nc(-c3cccs3)c(-c3cccs3)[nH]2)c1	-1.6	/
SMILES	CDC25B-CDK2 inh	TAR Tat displ
Cc1cc(C)c(S(=O)(=O)Nc2cc3c(cc2C)n(C)c(=O)n3C)c(C)c1	/	0.42
COc1ccc(C2CC(=O)N3CN(CCc4ccccc4)CSC3=C2C#N)cc1OC (stereo unspecified)	-1.4	0.76
COc1ccc(N2CSC3=C(C#N)C(c4c(OC)ccc5ccccc45)CC(=O)N3C2)c(OC)c1 (stereo unspecified)	3.8*	1.6
Cc1ccc(-n2cnc3cc(NCc4ccncc4)ccc32)cc1	3.5	-0.08
CCc1cccc(N2C(=O)N(Cc3cc(=O)n4ccccc4n3)c3ccccc3S2(=O)=O)c1	/	2
O=C(CN1C(=O)c2cccnc2Sc2ccccc21)Nc1ccc2c(c1)OCCO2	/	0.53
CCOc1c(C(=O)OC)sc2ccc(N)cc12	7.7*	-1.9
CCOCCCNc1cc(N2CCN(C3CCCCC3)CC2)c2noc3c2c1C(=O)c1ccccc1-3	-1.8	1.5
CC(C)Cn1cc(NC(=O)NC2CCCc3ccccc32)c2ccccc2c1=O (stereo unspecified)	/	2
COc1cc(C2Nc3cccc4cccc(c34)N2)cc(OC)c1OC	-1.4	/
COc1ccc(C2CC(=O)N3CN(c4ccc(OC)cc4OC)CSC3=C2C#N)c(OC)c1 (stereo unspecified)	5.7	-1.7
Cc1oc2c(O)c(O)ccc2c(=O)c1-c1ccccc1	-5	/
CCOC(=O)c1c(S(=O)(=O)N2CCCC(C(=O)NC3CCC(C)CC3)C2)c(C)n(CC)c1C (stereo unspecified)	/	1.1
COc1ccccc1Cn1cc2c(-c3ccc(F)cc3)nnc-2c2cc3c(cc21)OCO3	0.03	2
Cc1ccc(Nc2nc(N3CCOCC3)nc3c2cnn3C)cc1Cl	/	0.73
CCc1nnc(NC(=O)Nc2ccc(OC)cc2)s1	-2.5	/
CCOC(=O)c1nc(-c2nn(-c3ccc(F)cc3)c(=O)n(CC)c2=O)no1	-1.9	2.5
O=C1c2ccccc2-c2onc3c(N4CCN(C5CCCCC5)CC4)cc(NCCO)c1c23	-2.3	0.42
Cc1ccc(-c2csc(Nc3ccccn3)n2)cc1	-0.98	0.8
O=c1ccc(-c2ccc(S(=O)(=O)Nc3ccc(Br)cc3F)o2)n[nH]1	/	18*
COc1cc(C2CC(=O)N3CN(c4ccc(Cl)cc4)CSC3=C2C#N)ccc1O (stereo unspecified)	4.2*	25*
Cc1cc(C)c(C(=O)Nc2cccnc2)c(CC(C)(C)C(=O)O)c1	-2.8	/
CSc1ccc(C2CC(=O)N3CN(c4ccccc4)CSC3=C2C#N)cc1 (stereo unspecified)	4.1*	-1.2
Cc1ccc(C(=O)c2cnc3cc4c(cc3c2N2CCC(C(N)=O)CC2)OCO4)cc1C	2.7	17*
CCOC(=O)C1CCN(c2cc(NCCCC(=O)O)c3c4c(onc24)-c2ccccc2C3=O)CC1	14*	24*
SMILES	CDC25B-CDK2 inh	TAR Tat displ
Cc1ccccc1C(=O)Nc1nc(SCc2ccc(Cl)cc2)n[nH]1	-1.7	/
O=C(O)c1c[nH]c2ccc(S(=O)(=O)N3CCCC3c3ccco3)cc2c1=O (stereo unspecified)	-1.1	5.5*
O=c1c(-c2ccc(O)cc2)coc2cc(O)cc(O)c12	-2.5	3.1
COc1ccc(-c2csc3ncnc(NCCc4cc(OC)ccc4OC)c23)cc1	/	0.04
CCOc1c(Br)cc(C2CC(=O)Nc3c2c(=O)n(C)c(=O)n3C)cc1OC (stereo unspecified)	-1	1.2
N=C1C(c2nc3ccccc3[nH]2)=C(O)CN1c1ccc(F)cc1	-1.5	0.18
CN1CCN(c2cc(NCCN3CCCC3)c3c4c(onc24)-c2ccccc2C3=O)CC1	-2.2	-3.5
O=C(CSc1nccn1Cc1ccc2c(c1)OCO2)Nc1nc2ccccc2s1	/	0.73
Cc1c(C(=O)O)sc2ncnc(NCCC3=CCCCC3)c12	/	6.6*
Cc1nn2c(=O)cc(CN(C)c3ccccc3)nc2s1	/	0.36
Cc1ccc(S(=O)(=O)/N=C2\C=C(n3cnc4ccccc43)C(=O)c3ccccc32)cc1	17*	/
CN1CCN(c2ccccc2NC(=O)c2cc3ccc4cccnc4c3[nH]2)CC1	/	0.5
COc1ccc(NS(=O)(=O)c2ccc3c4c(cccc24)C(=O)N3)cc1	-0.99	2.2
Cc1ccc(-c2cc(C(=O)O)c3c(-c4ccccc4)[nH]nc3n2)cc1	/	0.86
Cc1c(C(=O)NCCN2CCc3ccccc3C2)sc2nc3n(c(=O)c12)CCCCC3	/	0.23
Cc1ccc(-c2cnnc(-n3nc(C)c4c3NC(=O)CC4c3ccc(C(=O)O)cc3)n2)cc1 (stereo unspecified)	-0.92	0.9
N/C(=N\O)c1c(-c2ccccc2)cc(-c2ccc(F)cc2)[nH]c1=O	11*	/
CCOC(=O)c1noc2nc(C)nc(N3CCc4ccccc4C3)c12	/	0.22
CCC(=O)Nc1ccc2nc(SCC(N)=O)sc2c1	-1.7	-0.15
N#CC1=C2SCN(c3ccc(Br)cc3)CN2C(=O)CC1c1ccccc1F (stereo unspecified)	7.3*	-1.9
CN(CC(=O)N1CCc2ccccc2C1)S(=O)(=O)c1ccc2c(c1)CCCC(=O)N2	/	0
O=c1c(-c2ccccc2)c(C(F)(F)F)oc2c(CN3CCCC3)c(O)ccc12	15*	0.65
COc1ccc(C2CC(=O)Nc3cc4c(cc32)OCCO4)c(OC)c1OC (stereo unspecified)	-2.2	/

Bioassay records (PubChem)
